Experimental data taken from the supplement of paper PMC6555819.

The sequences below were run on VDR:RXRa (NR concentration 270 nM, RXRa partner concentration 90 nM) (assay: PBM binding z-score (relative to random genomic background probes); higher = stronger binding; sequences stand for … in GC…GCGATTGACAGCGTAGAATGAAGG).
Protocol: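 Protein-binding microarray (Agilent 4x180K custom design, double-stranded 60-nt probes: 5' GC cap, 34-nt variable region, 24-nt constant primer region; full probe sequence given). Purified or IVT nuclear receptor:RXRα heterodimers (3:1 NR:RXRα, mostly 270:90 nM) or homodimers were incubated for 1 h in PBS with 2% milk and no ligand, then detected with Alexa488 antibodies. Fluorescence from o1-orientation probes (~5 replicates averaged) was converted to z-scores against 500 random hg19 background probes. Variable regions are seed direct-repeat (DR0–DR5) sites, all their single-nucleotide variants and half-site ablations.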

Row | Sequence | PBM binding z-score
1 | CTATGTAGGTTAAGCGGGTCATTCAGTTTGAAAG | 5.74
2 | GATACAAGGTCAGCTAGAGGCCAGAGTATGGAAA | 3.19
3 | CACACTAGGTCAAGAGGTCAAAGTCCGCTTCCCG | 6.08
4 | CGAACTAGGTCAAAGGACAGAGAAAGGCGACGTA | 1.54
5 | CGTCCAAGGTCAATGCTAGGCCAGTGAAAGCATT | 3.78
6 | TTACCAAAGTGAAAGGTCGTTGATGCACGCCTTG | 1.86
7 | CCTACGGGGCCAAGGTCATTGATCAGTCAAAGCA | 3.52
8 | CGAACTAGGTCAAAGGACTGTGAAAGGCGACGTA | 1.14
9 | TCGAGTAGGTTACTGGGGCATTCAGGGATGAAGA | 0.313
10 | AAATGTAGGTTAGGGTCATTCAGAAAGTAGGGAA | 4.55
11 | ATATGCAGGTTAGGGTCATTCAGAAAGTAGGGAA | 4.26
12 | CGAACTAGGTCACCAAGACAGTGAAGAGGTTGGA | 1.49
13 | ATACCAAGGTTATCGTGAGGTCGTTGATACTAAC | 4.98
14 | ATATGTAGGTTAGGGTCATTCGGAAAGTAGGGAA | 4.45
15 | CTATGTAGGTTAAGGGGGTCTTTCAGTTTGAAAG | 3.93
16 | CGAACTAGGTCACCAGGACAGCGAAGAGGTTGGA | 1.88
17 | CCTAGTTGGCCAAGGTCACACACGCTATAGGTAC | 4.02
18 | ATCGAAAGGTCGTGACGTGAGTATACAGAAAGGC | 3.03
19 | CTATGTAGGTTCAGGGGGTCATTCAGTTTGAAAG | 6.91
20 | TCTCGGAGGACACGAAAAGTCAGAGCTCGACATC | -0.0283

Row | Sequence | PBM binding z-score
21 | GCTAGTTTGTCAGTAAAAGGTCACACACCGGTCG | 3.95
22 | CGAACTAGGTCAAAAGACAGTGAAAGGCGACGTA | 0.721
23 | ATCGAACGGTCGACGAGGTGAGTATACACCGTTT | 0.299
24 | CGTCAAAGCTCAACTAAGGTAACGTAAAGCACGC | 0.0405
25 | CAAACCAGGTCACGAAAGGTCAAAGTCGAATGAC | 7.16
26 | TCGAGTAGGTTACGGAGGCATTCAGGGATGAAGA | 0.176
27 | CGGACTAGGTCAAAGGACAGTGAAAGGCGACGTA | 1.16
28 | CAAACTAGGTCACCGTAAGGTCAAAGTCCGCATG | 6.28
29 | CGAACTAGGTCAAAGGACAGTGATAGGCGACGTA | 1.45
30 | TCTAGTTGGTCATGGAGGTCACACACGACGGGTA | 5.98
31 | ATCGAATGGTCGAAGGTGAGTATACCCACCCGAA | -0.0843
32 | CCGAGTACGTTACGAGGGGGCATTCAGTGCGAAT | 4.15
33 | ATCGAAAGGTCGCAGGTGAGTATACCCACCCGAA | 3.2
34 | TCTGCTATGTCAACGATGGTCAGCTAATCTGCTA | -0.405
35 | TCCAGTAGGTTACGGGGGCATTCAGGGATGAAGA | 4.04
36 | ATCTCTAGGTCAAAGTTCAGTGAATCCCGAGGAT | 4.4
37 | CTATGTAGGTGAAGGGGGTCATTCAGTTTGAAAG | 7.13
38 | ATCGAAAGGTCGTGAGGTGAGTTTACAGAAAGGC | 4.49
39 | CATACACGGTCAGCTAGGCCAGAGTAGGGACGGC | -0.0494
40 | AGTCAAATTTCATCTAGGTAACGTAAGATATGCT | 0.0583
